Growth data for 13 compounds are collected here from PubChem BioAssay (NCI).

The panel holds about 83,000 compounds, 20% with a hit somewhere; the sample as a whole holds those more often.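 Testing used 96-well plates and a 48-hour single-concentration exposure. Example: -40 means 40% of the starting cells died.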 Values without a mark were called inactive. Calls of active or inactive are those of the source. Rule for the calls: active = growth percent below 10; inactive = the rest.

What all share (test): NCI-60 one-dose screen, 48 h (100 = growth as untreated, 0 = no growth, -100 = all killed)
Common to all, as to details: 10 µM unless noted

Experiment [1] relates to NCI-H23 lung.
In experiment [2] the test system is NCI-H226 lung.
Experiment [3] concerns NCI-H322M lung.
In experiment [4] the test system is HOP-62 NSCLC.
Experiment [5] concerns NCI-H460 lung.
The subject of experiment [6] is NCI-H522 lung.
Experiment [7] relates to A549/ATCC NSCLC.
In experiment [8] the test system is 786-0 renal.
For experiment [9], the system named is COLO 205 colon.
Experiment [10] deals with DU-145 prostate.

Regarding `CC1(C)OC(=O)C(=Cc2ccccc2Br)C(=O)O1`, the growth is 101% in experiment [1]; 96.9% in [2]; 101% in experiment [3]; 106% in [4]; 102% in experiment [5]; 88.8% in experiment [6]. Moreover, the growth in [7] was 103%; in [8] it was 103%; in experiment [9], 109%; in experiment [10], 116%.

On to `Nc1ccc2c(c1)/C(=N/O)c1cc([N+](=O)[O-])ccc1-2`, for which the growth is 71.5% in experiment [1]; 76.3% in [2]; 42% in experiment [3]; 91.7% in experiment [4]; 27.3% in [5]; 55.1% in experiment [6]. In addition, the growth is 49.2% in [7], 63.1% in experiment [8], 104% in experiment [9] and 46.4% in experiment [10].

As to `O=C1c2ccccc2-c2c1nc1ccccc1[n+]2[O-]`, the growth was 102% in experiment [1]; 106% in [2]; 97% in experiment [3]; 102% in experiment [4]; 102% in experiment [5]; 93.1% in experiment [6]. Further, the growth is 108% in [7], 103% in experiment [8], 111% in [9] and 108% in experiment [10].

In the case of `CC1=C(C(=O)Nc2ccccc2)C(c2ccc3c(c2)OCCO3)NC(=O)N1` (stereo not given), the growth was 101% in [1]; 102% in experiment [2]; 107% in experiment [3]; 104% in experiment [4]; 107% in experiment [5]; 104% in experiment [6]. The growth in experiment [7] was 98.8%; in [8], 100%; in [9] it was 105%; in experiment [10], 114%.

`COc1ccc(Nc2nccc(N3CCN(c4c5ccc(Cl)cc5nc5ccc(OC)cc45)CC3)n2)cc1`: the growth in experiment [1] is 95.7%; in experiment [2], 93.8%; in experiment [3] it was 83.5%; in [4], 95.6%; in experiment [5], 85.8%; in [6], -58.3% (active). For the same compound, the growth in experiment [7] is 75.2%; in experiment [8] it was 60%; in [9], 61.1%; in experiment [10], 86.6%.

Take `CC(C)C(=O)Cc1cnccn1`: the growth in experiment [1] is 93.7%; in experiment [2], 110%; in [3], 103%; in experiment [4], 106%; in [5], 103%; in experiment [6] it was 109%. Moreover, the growth in [7] is 96.5%; in experiment [8] it was 109%; in experiment [9] it was 113%; in experiment [10], 111%.

Take `COC(=O)CCC1=C(CC(=O)OC)C(C)=N/C1=C\c1[nH]c(-c2ccc[nH]2)cc1OC`: the growth in experiment [1] is 49.4%; in experiment [2], 54.5%; in [3], 53.3%; in experiment [4], 46.1%; in experiment [5], 19.1%; in experiment [6], -7% (active). For the same compound, the growth in experiment [7] is 18%; in [8], 50.2%; in experiment [9], 30.5%; in [10], 36.9%.

For `O=C(CSc1nnc(Nc2ccccc2)s1)NCCc1ccc(F)cc1`, the growth in experiment [1] was 131%; in experiment [2], 85.1%; in [3] it was 115%; in experiment [4] it was 103%; in experiment [5] it was 105%; in experiment [6], 91.5%. Moreover, the growth in [7] was 124%; in [8], 95.6%; in [9] it was 115%; in experiment [10], 105%.

On to `CCOC(=O)C(Cc1ccccc1)(C(=O)OCC)C(Br)C(=O)c1ccccc1` (stereo not given), for which the growth in experiment [1] is 84.4%; in [2] it was 88%; in experiment [3], 83.9%; in experiment [4], 95.6%; in experiment [5], 93%; in [6], 22.5%. The growth is 80.2% in experiment [7], 50% in [8], 63% in experiment [9] and 93% in experiment [10].

Consider `O=C1OCC/C1=C\OCCCO/C=C1\CCOC1=O`, for which the growth in experiment [1] is 102%; in [2] it was 103%; in [3] it was 100%; in experiment [4] it was 122%; in experiment [5] it was 107%; in experiment [6] it was 98.3%. Also, the growth in experiment [7] was 98.7%; in experiment [8] it was 102%; in [9], 141%; in [10], 115%.

As for `COc1ccc2[nH]c(-c3ccccc3)cc2c1`, the growth in experiment [1] was 98.9%; in [2], 96.5%; in [3] it was 120%; in [4], 115%; in experiment [5] it was 111%; in [6], 74.1%. For the same compound, the growth in experiment [7] is 96.2%; in [8] it was 103%; in experiment [9] it was 110%; in experiment [10] it was 101%.

For `Cc1cc2c(cc1[N+](=O)[O-])NC(CNC(C)C)CC2` (stereo not given), the growth is 93.9% in [1]; 93.6% in experiment [2]; 113% in experiment [3]; 103% in experiment [4]; 107% in experiment [5]; 105% in experiment [6]. In addition, the growth in experiment [7] was 104%; in experiment [8], 92.9%; in experiment [9] it was 120%; in [10], 105%.

Turning to `COc1ccc(C(=O)/C=C/c2c(Cl)nc3c(c(C)nn3-c3ccccc3)c2-c2ccc(Br)cc2)cc1`, the growth in [1] was 105%; in experiment [2] it was 97.3%; in experiment [3], 109%; in experiment [4] it was 104%; in [5], 106%; in experiment [6] it was 98.6%. Besides, the growth in [7] is 104%; in experiment [8], 91.5%; in experiment [9], 111%; in experiment [10], 112%.
